Measured values reported in PubChem BioAssay (NCATS).
Where “and” joins values, the source holds several entries; their conditions need not be identical. Identical values can stand only once. Results filed as inconclusive are left out. More than one record can exist for a structure, and the calls need not agree. Calls of active or inactive are those of the source. Calls follow the shape of the dose curve; as a rule, active = well fitted curve in the direction sought with a large enough effect; inconclusive = small, poorly fitted or top-dose-only effect, or another doubt; inactive = no such curve, though single readings can be large; an effect the other way counts as inactive or inconclusive.

Key:
[1] = target: Rap guanine nucleotide exchange factor 3 (Homo sapiens) (UniProt O95398); experiment: Confirmatory qHTS for antagonist of cAMP-regulated guanine nucleotide exchange factor 3 (EPAC1) (AID 1645880); also: nearly all actives have a fitted effect of over 55% in size; also: potency is read from the fitted curve at half-maximal effect
Sequence of Rap guanine nucleotide exchange factor 3 (Homo sapiens) (O95398 whole entry, looked up): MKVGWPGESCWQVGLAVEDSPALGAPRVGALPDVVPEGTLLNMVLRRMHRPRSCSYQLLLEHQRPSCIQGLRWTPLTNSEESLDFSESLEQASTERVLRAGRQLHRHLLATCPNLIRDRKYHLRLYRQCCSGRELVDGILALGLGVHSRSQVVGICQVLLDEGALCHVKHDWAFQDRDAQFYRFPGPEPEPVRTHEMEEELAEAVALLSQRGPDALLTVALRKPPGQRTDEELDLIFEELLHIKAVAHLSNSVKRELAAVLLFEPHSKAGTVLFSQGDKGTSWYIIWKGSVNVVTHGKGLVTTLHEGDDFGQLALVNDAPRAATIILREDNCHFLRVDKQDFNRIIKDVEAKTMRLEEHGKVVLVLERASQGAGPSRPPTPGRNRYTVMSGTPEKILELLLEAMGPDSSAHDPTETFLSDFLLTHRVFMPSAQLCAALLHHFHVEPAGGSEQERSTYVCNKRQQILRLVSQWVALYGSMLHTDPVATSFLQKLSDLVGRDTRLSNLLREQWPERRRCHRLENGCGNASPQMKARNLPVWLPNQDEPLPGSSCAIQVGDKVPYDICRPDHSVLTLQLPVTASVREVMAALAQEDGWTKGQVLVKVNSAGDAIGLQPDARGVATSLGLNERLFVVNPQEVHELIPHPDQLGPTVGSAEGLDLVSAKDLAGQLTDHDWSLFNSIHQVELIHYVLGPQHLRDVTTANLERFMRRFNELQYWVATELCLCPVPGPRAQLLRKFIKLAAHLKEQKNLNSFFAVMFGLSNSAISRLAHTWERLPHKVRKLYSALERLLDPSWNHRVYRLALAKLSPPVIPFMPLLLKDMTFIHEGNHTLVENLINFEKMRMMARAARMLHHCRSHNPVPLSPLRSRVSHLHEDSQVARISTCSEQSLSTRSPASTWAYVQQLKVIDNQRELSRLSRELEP
How it was run: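 Nucleotide exchange uses 100 nM EPAC1, 250 nM RAP1B-BODIPY-GDP and 50 uM GDP, with compounds in a concentration-titration series. After 5 min at room temperature, fluorescence (480 nm ex/540 nm em) is read every 5 min for 30 min. Data are normalized to control ATA and DMSO.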

[2] = target: Rap guanine nucleotide exchange factor 3 (Homo sapiens) (UniProt O95398); experiment: Confirmatory qHTS for agonist of cAMP-regulated guanine nucleotide exchange factor 3 (EPAC1) (AID 1645881); also: nearly all actives have a fitted effect of over 75% in size; also: potency is read from the fitted curve at half-maximal effect;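 as to activation: EPAC1 catalysed release of BODIPY-GDP from Rap1B seen as fluorescence loss; 100% = effect of cAMP agonist control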
[3] = target: Rap guanine nucleotide exchange factor 4 (Homo sapiens) (UniProt Q8WZA2); experiment: Confirmatory qHTS for agonist of cAMP-regulated guanine nucleotide exchange factor 4 (EPAC2) (AID 1645884);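 also: nucleotide exchange releases bodipy-GDP from Rap1 and this lowers its fluorescence; nearly all actives have a fitted effect of over 65% in size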; also: potency is read from the fitted curve at half-maximal effect; as to activation: % is scaled to controls: 0 for no effect and ±100 for the full control effect
Sequence of Rap guanine nucleotide exchange factor 4 (Homo sapiens) (Q8WZA2 whole entry, looked up): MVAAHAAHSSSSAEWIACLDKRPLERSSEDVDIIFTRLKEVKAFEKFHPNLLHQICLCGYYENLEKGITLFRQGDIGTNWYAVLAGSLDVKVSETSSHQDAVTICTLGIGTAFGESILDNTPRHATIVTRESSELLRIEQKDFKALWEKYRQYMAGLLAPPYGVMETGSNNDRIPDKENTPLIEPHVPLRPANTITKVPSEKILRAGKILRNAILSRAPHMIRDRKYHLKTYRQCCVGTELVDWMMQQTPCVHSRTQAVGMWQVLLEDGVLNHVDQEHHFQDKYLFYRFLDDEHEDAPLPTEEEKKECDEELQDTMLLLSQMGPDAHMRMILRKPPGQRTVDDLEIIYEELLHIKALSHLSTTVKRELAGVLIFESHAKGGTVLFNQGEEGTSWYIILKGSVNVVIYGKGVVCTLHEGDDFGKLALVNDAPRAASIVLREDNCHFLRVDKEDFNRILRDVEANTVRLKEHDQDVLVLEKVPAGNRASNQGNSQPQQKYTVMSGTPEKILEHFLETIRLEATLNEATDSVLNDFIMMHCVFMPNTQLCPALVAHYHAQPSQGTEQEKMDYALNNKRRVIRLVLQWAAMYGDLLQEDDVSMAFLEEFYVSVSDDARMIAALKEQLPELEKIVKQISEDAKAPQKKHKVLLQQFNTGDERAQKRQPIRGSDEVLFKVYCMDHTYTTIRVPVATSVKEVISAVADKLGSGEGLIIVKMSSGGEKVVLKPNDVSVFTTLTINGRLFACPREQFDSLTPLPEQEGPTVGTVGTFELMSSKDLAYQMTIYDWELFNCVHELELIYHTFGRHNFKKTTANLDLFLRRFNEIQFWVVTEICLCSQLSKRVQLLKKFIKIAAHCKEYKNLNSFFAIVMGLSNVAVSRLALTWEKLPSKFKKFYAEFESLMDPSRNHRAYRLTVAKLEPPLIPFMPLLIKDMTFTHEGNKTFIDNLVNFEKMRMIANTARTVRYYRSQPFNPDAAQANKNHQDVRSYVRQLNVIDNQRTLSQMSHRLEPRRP

[4] = target: Rap guanine nucleotide exchange factor 4 (Homo sapiens) (UniProt Q8WZA2); experiment: Confirmatory qHTS for antagonist of cAMP-regulated guanine nucleotide exchange factor 4 (EPAC2) (AID 1645885); also: nearly all actives have a fitted effect of over 25% in size; also: potency is read from the fitted curve at half-maximal effect; as to activity change, negative = inhibition: % is scaled to controls: 0 for no effect and ±100 for the full control effect
[5] = target: Rap guanine nucleotide exchange factor 3 (Homo sapiens) (UniProt O95398); experiment: Counterscreen qHTS for antagonist of cAMP-regulated guanine nucleotide exchange factor 3 (EPAC1) (AID 1645888);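 also: fluorescence loss as bound BODIPY-GDP is released from Rap1B; % of control where 0% means no effect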
How it was run: (§1)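 Rap1B–BODIPY-GDP (250 nM) with 50 uM GDP; compounds pin-transferred to 9.74 nM–152 uM final (activator) or from 7.32 nM upwards (inhibitor). Fluorescence Ex/Em 480/540 nm read at 5 and 30 min, then after adding cAMP or buffer, at room temperature.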

[6] = target: Rap guanine nucleotide exchange factor 3 (Homo sapiens) (UniProt O95398); experiment: Counterscreen qHTS for agonist of cAMP-regulated guanine nucleotide exchange factor 3 (EPAC1) (AID 1645889); also: nearly all actives have a fitted effect of over 40% in size; also: potency is read from the fitted curve at half-maximal effect; as to activation: % of control where 0% means no effect
How it was run: as §1

CC1(C(=O)O)CCC2(C)CCC3(C)C(=CC(=O)C4C5(C)CCC(=O)C(C)(C)C5CCC43C)C2C1 (stereo not given)
inactive: Potency [1] | Potency [2] | Potency [3] | Potency [4] | Potency [5] | Potency [6]

Cc1ccc(Cn2c(SCC(=O)N/N=C/c3ccc(C)o3)nc3ccccc32)cc1
active: Potency [1] 47.8 µM
inactive: Potency [2] | Potency [3] | Potency [4] | Potency [5] | Potency [6]

O=C(c1ccc(Br)cc1)N(Cc1cccs1)c1ccc(F)cc1
inactive: Potency [1] | Potency [2] | Potency [3] | Potency [4] | Potency [5] | Potency [6]

CC(C)c1c(Cl)c(O)c(-c2ccccc2)c(=O)n1-c1ccc(F)cc1
inactive: Potency [2] | Potency [3] | Potency [4] | Potency [5] | Potency [6]
active: Potency [1] 19 µM

COC1=CC(=O)c2c(ccc3ncnc(N)c23)C1=O
active: Potency [1] 19 µM | Potency [4] 26.9 µM
inactive: Potency [2] | Potency [3] | Potency [5] | Potency [6]

CCOCCCn1c(=N)c(C(=O)NC(C)c2ccccc2)cc2c(=O)n3cccc(C)c3nc21 (stereo not given)
inactive: Potency [1] | Potency [2] | Potency [3] | Potency [4] | Potency [5] | Potency [6]

Fc1cccc(Cc2c(-c3ccccc3)nc3ccc(Cl)cn23)c1
inactive: Potency [1] | Potency [2] | Potency [3] | Potency [4] | Potency [5] | Potency [6]

Cc1ccc(-c2csc(N=C(N)N)n2)cc1
inactive: Potency [1] | Potency [2] | activation [3] 2.77% [at 17.1 µM, percent relative to cAMP agonist control] | Potency [4] | activity change, negative = inhibition [5] -10% [at 30.8 µM] | activation [6] 9.63% [at 30.8 µM]

Cc1ccc2c(c1)c(/C=C/c1cc[n+](C)cc1)c(C)n2C
active: Potency [2] 100 µM | Potency [3] 100 µM | Potency [6] 8.91 µM
inactive: Potency [1] | Potency [4] | Potency [5]

COc1ccc2c(c1)C1=NN(/C(C)=C/C(C)=O)C(c3cccc(F)c3)C1CC2 (stereo not given)
inactive: Potency [1] | Potency [2] | activation [3] 0.819% [at 17.1 µM, percent relative to cAMP agonist control] | Potency [4] | activity change, negative = inhibition [5] -17.2% [at 30.8 µM] | activation [6] 8.14% [at 30.8 µM]

CCc1nc2c(OCc3ccc(C(=O)OC)cc3)cccn2c1N(C)C(=O)CC(C)C
inactive: Potency [1] | Potency [2] | Potency [3] | Potency [4] | Potency [5] | Potency [6]

CC(C)(C)C(=O)NCc1ccc(C(=O)CN2C(=O)NC3(CCCC3)C2=O)s1
inactive: Potency [1] | Potency [2] | Potency [3] | Potency [4] | Potency [5] | Potency [6]

Cc1ccc(S(=O)(=O)Nc2ccccc2N2CCCCC2)cc1
inactive: Potency [1] | Potency [2] | activation [3] 1.85% [at 17.1 µM, percent relative to cAMP agonist control] | Potency [4] | activity change, negative = inhibition [5] -22.5% [at 30.8 µM] | activation [6] 18.9% [at 30.8 µM]

COc1ccccc1N1CC(C(=O)Nc2cc(C(F)(F)F)ccc2N2CCCC2)CC1=O (stereo not given)
inactive: Potency [1] | Potency [2] | activation [3] 9.01% [at 17.1 µM, percent relative to cAMP agonist control] | Potency [4] | activity change, negative = inhibition [5] -8.33% [at 30.8 µM] | activation [6] 9.96% [at 30.8 µM]

COc1ccc(C2c3c(-c4ccccc4O)n[nH]c3C(=O)N2Cc2ccco2)cc1 (stereo not given)
inactive and 37.9 µM (active): Potency [4]
inactive: Potency [1] | Potency [2] | Potency [3] | Potency [5] | Potency [6]

CCN(CC)c1nc(SCC(=O)O)nc(N(CC)CC)n1
active: Potency [4] 12 µM
inactive: Potency [1] | Potency [2] | Potency [3] | Potency [5] | Potency [6]

O=C(CSCC(=O)N1CCOCC1)Nc1nc(-c2ccccc2)cs1
active: Potency [4] 84.9 µM
inactive: Potency [1] | Potency [2] | Potency [3] | Potency [5] | Potency [6]

CCOC(=O)c1c(CC(C)C)csc1N
inactive: Potency [1] | Potency [2] | Potency [3] | Potency [4] | Potency [5] | Potency [6]

Cc1noc(NS(=O)(=O)c2ccc(NC(=O)CSc3nnc4c(n3)[nH]c3ccccc34)cc2)c1C
inactive: Potency [2] | Potency [3] | Potency [4] | Potency [5] | Potency [6]
active: Potency [1] 23.9 µM

CCCCNC(=O)c1ccc2nc(-c3ccco3)c(-c3ccco3)nc2c1
inactive: Potency [2] | activation [3] 3.07% [at 17.1 µM, percent relative to cAMP agonist control] | Potency [4] | activity change, negative = inhibition [5] -2.83% [at 30.8 µM] | activation [6] 11.8% [at 30.8 µM]
active: Potency [1] 7.94 µM
